RAD52 anneal inh: blocks human RAD52 DNA annealing. P43351. 0.46% of 360,000 active. AID 651710. inhibition, % at 18.7 µM. recombinant RAD52 DNA annealing, FRET fluorescence;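 active means every replicate showing at least 50% inhibition; inconclusive means mean inhibition at least 50% but not in every replicate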
RAD54 inh: blocks human RAD54 Holliday junction branch migration; Q92698; FAM/BHQ fluorescence; inhibition, % at 10.4 µM; 0.14% of 360,000 active;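 active means mean normalized replicate activity at least 40 and at least half of replicates scoring 40 or more; inconclusive means only one of the two criteria met; inactive means mean below 40 and under half of replicates reaching 40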;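 further: 0% = median of neutral control wells and 100% = median of positive control wells; inhibitors cause a drop in the FAM fluorescence signal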
Glyco luc inh: N-linked glycosylation inhibition; D54 ERlucT glycosylation luciferase reporter, 24 h; percent of 100 nM tunicamycin response; reporter increase, % at 12.5 µM; 0.23% of 360,000 active; AID 588692;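 active means mean luciferase reporter signal, scaled so untreated is 0 and the glycosylation-blocking control 100, at or above a set limit in every replicate; inconclusive means mean reaches the limit but not every replicate does; inactive means mean below the limit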;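 further: luciferase carries N-glycosylation sites so blocking glycosylation raises the light; 0% = median of neutral control wells and 100% = median of 100 nM tunicamycin wells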
CASP6 VEID inh: caspase-6 (human) enzyme inhibition; inhibition, % at 12.5 µM; purified caspase-6, Z-VEID-R110 cleavage fluorescence; P55212; 0.53% of 350,000 active;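 active means mean inhibition across replicates at least about 35%, with every replicate also reaching that limit, limit read from the data; inconclusive means only one of the two criteria met; inactive means neither criterion met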;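 further: 0% = median of neutral control wells and 100% = no fluorescence left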
AF4-AF9 inh: inhibitors of human MLL-AF4/AF9 interaction. AlphaScreen, biotin-AF4 peptide binding to FLAG-AF9. inhibition, % at 10 µM. 0.47% of 350,000 active. AID 651704;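 active means every replicate reaching a set inhibition limit, whatever the replicate mean, cut at about 25% in these data; inconclusive means mean inhibition reaches that limit but some replicates miss it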;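 further: 0% = plate neutral control median and 100% = total signal loss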
Target sequence (P42568 whole entry, looked up): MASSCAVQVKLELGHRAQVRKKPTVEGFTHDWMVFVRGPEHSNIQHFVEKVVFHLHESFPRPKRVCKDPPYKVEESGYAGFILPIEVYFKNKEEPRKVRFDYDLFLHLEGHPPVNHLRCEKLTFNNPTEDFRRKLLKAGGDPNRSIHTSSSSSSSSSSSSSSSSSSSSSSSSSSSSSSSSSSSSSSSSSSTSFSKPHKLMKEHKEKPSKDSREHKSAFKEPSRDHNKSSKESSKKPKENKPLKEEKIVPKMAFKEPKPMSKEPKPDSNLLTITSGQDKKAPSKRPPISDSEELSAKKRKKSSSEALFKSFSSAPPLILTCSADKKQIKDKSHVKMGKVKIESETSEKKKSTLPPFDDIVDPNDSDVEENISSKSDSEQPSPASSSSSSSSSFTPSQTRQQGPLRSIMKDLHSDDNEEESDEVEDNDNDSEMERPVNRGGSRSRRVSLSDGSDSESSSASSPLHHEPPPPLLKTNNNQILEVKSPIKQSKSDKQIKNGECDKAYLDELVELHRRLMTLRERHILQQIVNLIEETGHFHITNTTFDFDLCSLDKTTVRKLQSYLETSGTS
DNA binder FP: DNA binding artifact in RAD52 counter-screen; shares compounds with RAD52 anneal inh; 8% of 1,000 active; Salmon sperm DNA/acridine orange FP displacement; AID 652128; AC50, µM;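 active means fitted half-maximal concentration for signal loss at or below twice the highest dose tested, in every separate run, actives reach about 64 µM in these data; inconclusive means runs disagree, or flat partial signal loss, or poor fit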
Active calls of the source: *; i = inactive; ? = inconclusive; . = no result shown. The list is not random: actives were taken first. Their share in the collection is about 1.2%.

SMILES	RAD52 anneal inh	RAD54 inh	Glyco luc inh	CASP6 VEID inh	AF4-AF9 inh	DNA binder FP
CCCCCCCCCCCCCCCC[N+](C)(C)CCl	87.8*	.	-7.3	-145.6	1.7	31.5µM*
COc1ccc(CCNC(=O)C2CCN(S(=O)(=O)c3ccc4nc5c(c(C(=O)O)c4c3)CCCC5)CC2)cc1OC	-11.6	6.6	2.7	14.2	0.7	.
CCN(CC)CCNc1ccc(C)c2sc3ccc(O)cc3c(=O)c12	75.7*	.	54.1*	-16.4	50.3*	10.1µM*
CCCCCCCCCCCCCCCC[N+](C)(C)CC	81.2*	51.0*	-15.2	-119.2	-0.1	?
C[C@@H]1CN([C@@H](C)CO)C(=O)c2cc(C#CC3CCCCC3)cnc2O[C@H]1CN(C)S(C)(=O)=O	1.0	-5.3	.	6.3	-3.8	.
CN1C(=O)c2cc(NC(=O)c3ccccc3)ccc2OC[C@H]2O[C@@H](CC(=O)NC3CCCC3)CC[C@H]21	-6.7	-8.0	.	-2.0	-1.4	.
CCOC(=O)[C@]12CCCC=C1N(Cc1ccco1)C(=O)[C@H](CC(=O)NCCCOC)C2	-24.7	.	.	-2.5	-3.7	.
C#CCOCCOCCOCCNc1nc(N2CCN(C(=O)[C@H]([C@@H](C)CC)n3cc(CCCCN)nn3)CC2)nc(N2CCN(C(=O)[C@H](CCCCN)n3cc(CCCC)nn3)CC2)n1	54.3*	0.4	0.7	-31.9	12.9	i
Cc1sc2nc(CN3CCCCC3)nc(Nc3ccc4c(c3)OCCO4)c2c1C	72.1*	.	1.2	2.3	7.0	i
COc1cccc(C2C3=C(N=c4s/c(=C\c5cccc(O)c5)c(=O)n42)c2ccccc2CC3)c1OC (centres undefined)	-23.8	4.8	-4.4	-1.2	15.1	.
CN(C)CCCn1c(=O)n(CCc2ccccc2)c(=O)c2c3c(sc21)CCCCC3	55.7*	0.8	-3.9	0.0	22.9	i
CCCCCCCCCC[n+]1cccc2c3ccccc3ccc21	72.1*	.	18.9	31.4	12.4	i
CN(C)c1ccc(C=c2c3ccccc3n3c2c2c([n+]3C)CCCC2)cc1	89.1*	.	69.9*	.	37.3*	6.93µM*
CO[C@H]1CN(C)C(=O)c2ccc(NC(=O)C3CCC3)cc2OC[C@H](C)N(Cc2cccnc2)C[C@@H]1C	14.9	10.2	.	-0.7	0.4	.
CCOc1cc(/C=C/c2cccc[n+]2C)ccc1O	72.2*	10.6	-1.0	-35.0	-14.0	i
COc1cccc(-c2ccc3c(c2)[C@@H]2[C@@H](CCN2C(=O)C2CCC2)[C@H](CO)N3)c1	.	-9.0	.	.	.	.
Cc1cc(N2CCN(C)CC2)nc2ccc(NC(=S)NC3CC3)cc12	45.4	.	0.0	-41.3	4.3	.
Nc1ccc(N2CCN(CCCCN3C(=O)C4CCCN4C3=O)CC2)cc1 (centres undefined)	101.1*	.	4.9	31.7	48.7*	i
NC(=O)c1ccc(Nc2ccc([N+](=O)[O-])cc2[N+](=O)[O-])cc1	-1.9	.	-0.8	2.2	1.1	.
C[C@@H](c1ccccc1)N1C[C@H](COCc2ccccc2)Oc2cc(N3CC[C@H](N(C)C)C3)ccc2S1(=O)=O	51.8*	.	.	-1.2	25.9*	i
Cc1sc2nc(CN3CCCC3)nc(NCc3ccncc3)c2c1C	1.6	.	1.5	0.2	-1.0	.
COc1ccc(C(=O)OCCc2sc[n+](CC(=O)c3ccccc3)c2C)cc1	73.4*	16.8	0.4	-11.3	11.2	i
COc1cccc(NC(=O)N[C@H]2C=C[C@@H](CC(=O)N3CCCCC3)O[C@H]2CO)c1	-10.4	-3.4	.	0.5	-1.6	.
CN(C)CCCNc1nc2cc(-c3cccc(C(F)(F)F)c3)sc2c(=O)n1C	65.7*	28.2	-4.6	-64.3	10.4	?
CCOC(=O)c1c(CNc2ccncc2)n(C)c2cc(Br)c(O)cc12	64.2*	.	4.4	4.1	2.4	i
SMILES	RAD52 anneal inh	RAD54 inh	Glyco luc inh	CASP6 VEID inh	AF4-AF9 inh	DNA binder FP
CNC(=O)C[C@H]1CC[C@H]2[C@@H](COC[C@@H](O)CN2C(=O)c2ccc3c(c2)OCO3)O1	3.7	-4.2	.	-0.1	-2.0	.
Cc1cc(=O)[nH]c(N/N=C/c2c(C)nn(-c3ccccc3)c2Cl)n1	-11.9	.	-3.0	-0.3	-6.2	.
CCCC#Cc1ccc2c(c1)O[C@@H](CN(C)Cc1cccnc1)[C@H](C)CN([C@@H](C)CO)S2(=O)=O	11.8	-4.8	.	0.7	3.5	.
NS(=O)(=O)c1ccc(N/N=C/c2ccccc2C(=O)O)c([N+](=O)[O-])c1	-3.7	.	2.8	1.0	0.5	.
C#CCOCCOCCOCCNc1nc(N2CCN(C(=O)[C@H]([C@@H](C)CC)n3cc([C@@H](N)CO)nn3)CC2)nc(N2CCN(C(=O)[C@H](CCCCN)n3cc([C@@H](N)C(C)CC)nn3)CC2)n1 (some centres undefined)	57.4*	-11.9	0.0	-170.9	16.8	i
COc1ccc(C(N)=S)c(OC)c1	73.9*	.	2.0	2.3	2.3	i
Cc1ccc(S(=O)(=O)N[C@H]2CC[C@H](CC(=O)NCCc3ccncc3)O[C@H]2CO)cc1	-1.6	-0.9	.	-0.1	0.4	.
COc1ccc(C(=O)NC2CC(C)(C)NC(C)(C)C2)cc1S(=O)(=O)N1CCOCC1	98.1*	-0.1	2.1	-1.6	-0.1	i
CN(C)CCCNc1oc(/C=C/c2cccs2)nc1S(=O)(=O)c1ccccc1	51.8*	5.0	-4.6	-46.6	0.6	i
Cn1c(=O)c(C(N)=S)cn(-c2ccccc2)c1=O	1.9	-0.9	0.9	-1.9	-1.1	.
CC(C)CC#Cc1ccc2c(c1)O[C@H](CN(C)Cc1cccnc1)[C@@H](C)CN([C@H](C)CO)S2(=O)=O	9.7	-6.6	.	-1.7	5.5	.
Cc1c(CCOC(=O)c2ccc(Cl)cc2Cl)sc[n+]1CC(=O)c1ccc(Br)cc1	36.6	30.4	-1.7	-13.6	12.9	i
CCC(C)(C)c1ccc(OCCCC[n+]2cccc(C)c2)c(C(C)(C)CC)c1	76.4*	.	12.7	-108.3	12.5	i
CN1CCN(c2cc(-c3cc(O)c4ncccc4c3)ccn2)CC1	106.9*	26.0	-11.0	.	83.9*	i
C[C@@H]1CCCCO[C@H](CN(C)C(=O)Nc2ccc(F)cc2)[C@H](C)CN([C@@H](C)CO)C(=O)c2cc(NC(=O)CCC(F)(F)F)ccc2O1	-46.7	-7.2	.	-1.0	-1.9	.
